From the supplement of paper PMC3724861
The sample as a whole holds a higher share of hits than the screen did. The true hit rate is not given. Unmarked numbers belong to inactive results.

tested on: T1, Caupolican (Caup) homeodomain DNA-binding domain; assay: PBM E-score (8-mer, recovered from the published 9-mer minima) (E-score (dimensionless, -0.5 to 0.5)); Drosophila protein; higher = stronger relative binding preference, active = 0.31 or more
T1 sequence: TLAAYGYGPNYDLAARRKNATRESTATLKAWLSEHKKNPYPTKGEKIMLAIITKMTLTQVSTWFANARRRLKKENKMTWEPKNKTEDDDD
Procedure, shortened: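 Caup's homeodomain DNA-binding domain (residues 214-303) was produced by in vitro transcription and translation and applied at 100 nM to custom-designed protein binding microarrays. Each value is an enrichment score giving relative binding preference for a short DNA word; higher means stronger. Published 9-mer scores were the minimum of their two constituent 8-mer scores, and the 8-mer values were recovered from those minima. A cutoff of 0.31 marks candidate binding sequences.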

Sequence	PBM E-score
CAAGTTAA	0.137
ACTATCAG	0.083
GGCTTGGA	-0.0906
CATAACAA	0.308
CACATAAA	0.121
ATTACATG	0.447 (active)
TGTAAACA	≥ 0.36 (active)
AAGAGAGA	-0.0648
GACATGCC	0.35 (active)
GATTTGCA	0.0416
AAAGCTCG	-0.0924
ATTGTTAC	0.307
CGATGTAG	0.179
GACTTGGA	-0.0172
ACGGTGGC	-0.158
TATTGAAA	0.117
TACGCTCA	-0.00447
CTTTAGTC	-0.0734
AAGTGTAG	0.17
GATTCGGC	-0.0366
AGGTGTTG	0.125
AACATTGA	0.243
AAAACATG	0.419 (active)
CTGGGTTC	-0.0931

Sequence	PBM E-score
CTCTCAGC	-0.19
AGAACCCT	-0.163
AGAGATGA	-0.00602
CTATTTAA	-0.0109
GACGGCTA	-0.167
CGCATTGA	-0.0262
ACTATGTA	0.312 (active)
CCTATGTC	0.176
GAACATAA	0.282
ATTTGACC	-0.0206
CGCGTATA	-0.0122
ACGTGTCA	≥ 0.374 (active)
CCAAACGG	-0.223
ACACCCTC	-0.0435
AACGACAG	0.164
AATACACT	0.192
AATTACCA	0.184
CGAACATA	0.343 (active)
AGGGCAAC	-0.0847
AGGATGGA	-0.124
GAAAGGTA	0.0535
GCAAGACA	0.0548
ATATTACA	0.35 (active)
AGCCTGGG	-0.123

Sequence	PBM E-score
AGGTAAAA	0.0159
CCCTGAGG	-0.185
AATTACTA	0.179
CTACATGC	0.369 (active)
AAAGTCGT	0.0643
ACAAGCAC	0.246
ACGACAAG	≥ 0.317 (active)
AAAACAGT	0.11
TACAGAGA	0.12
CATCCCTC	-0.0768
TACATGGA	0.413 (active)
ACTATCGG	-0.056
GTACACGA	0.427 (active)
CGCATGCA	0.025
GTAACATA	0.345 (active)
ATGTTGTG	0.282
GGTATACA	0.183
GTCATGCA	0.111
GTACATAA	0.361 (active)
ACCGTGCA	0.00395
GATGTCTA	0.23
TCAACAAA	0.157
TCCATGGA	0.0552
CTGTAAGA	0.138
